Values without a mark were called inactive. Inconclusive results are not listed. Active and inactive are the calls of the source. The call rests on the fitted dose curve; in most records, active means well fitted curve in the direction sought with a large enough effect; inconclusive means small, poorly fitted or top-dose-only effect, or another doubt; inactive means no such curve, though single readings can be large; an effect the other way counts as inactive or inconclusive.

Test [1] can be described thus: qHTS assay for measurement of the activity of small molecule inhibitors on Zika virus induced Caspase-3 activity in human iPSC derived neural progenitor cells (hNPCs) (AID 1224857). Further: nearly all actives have a fitted effect of over 65% in size. Further: potency means the concentration at half of the fitted maximal effect. The procedure, abridged:
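hNPCs seeded 350 cells/well, cultured 16–20 h; compounds added 1 h before ZIKV (2 FFU/cell), 37 C 6 h. Caspase-Glo 3/7 luminescence after 30 min RT; % inhibition from induction scaled to uninfected (0%) and infected (100%) wells.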
Background: qHTS replaces the single test concentration by a dilution series.

Test [2] can be described thus: qHTS Screen of the MIPE 4.0 Collection Against Ewings Sarcoma (RDES) (AID 1259252). Further: nearly all actives have a fitted effect of over 35% in size. Further: potency means the concentration at half of the fitted maximal effect. The procedure, abridged: (§1)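 Log-phase cells in RPMI with 5% FBS attached for 4 h, then received compounds as a titration for 48 h at 37C, 5% CO2. Viability was read by CellTiter-Glo luminescence and normalized to DMSO and no-cell wells.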
Test [3] can be described thus: qHTS Screen of the MIPE 4.0 Collection Against Ewings Sarcoma (TC71) (AID 1259253). Further: nearly all actives have a fitted effect of over 40% in size. Further: potency means the concentration at half of the fitted maximal effect. The method in brief:
as §1

A short description of test [4]: qHTS Screen of the MIPE 4.0 Collection Against Ewings Sarcoma (EW8) (AID 1259255). Further: nearly all actives have a fitted effect of over 35% in size. Further: potency means the concentration at half of the fitted maximal effect. The method in brief:
as §1

Test [5] can be described thus: qHTS Screen of the MIPE 4.0 Collection Against Ewings Sarcoma (TC32) (AID 1259256). Further: nearly all actives have a fitted effect of over 45% in size. Further: potency means the concentration at half of the fitted maximal effect. The procedure, abridged:
as §1

Test [6] in a line: Identifying Small Molecule Inhibitors of Pancreatic Cancer Stem Cells (SN12C, Adherent) (AID 1259358).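 Further: cell survival measured after 48 h of compound exposure.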 Further: potency means the concentration at half of the fitted maximal effect. The procedure, abridged:
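Spheroids grown 14 days in stem cell media on hydrogel-coated nonadherent plates; 2D lines seeded directly. Compounds added after 4 h attachment, 48 h at 37C, 5% CO2; CellTiter-Glo luminescence normalized to DMSO (no inhibition) and no-cell wells (full inhibition).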

Test [7] is described as follows: Identifying Small Molecule Inhibitors of Pancreatic Cancer Stem Cells (Panc1, Spheroid) (AID 1259359).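 Further: potency means the concentration at half of the fitted maximal effect; compound exposure lasted 48 h before reading.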 The procedure, abridged: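 Spheroids grown 14 days in stem cell media on nonadherent hydrogel before screening; cells attached 4 h, then compound exposure 48 h at 37C, 5% CO2. CellTiter-Glo luminescence normalized to DMSO (no inhibition) and no-cell wells (full inhibition).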

Test [8] in a line: Identifying Small Molecule Inhibitors of Pancreatic Cancer Stem Cells (A2780, Spheroid) (AID 1259357). Further: potency means the concentration at half of the fitted maximal effect.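 Further: spheroids pre-formed over 14 days in stem cell medium on hydrogel; compound exposure lasted 48 h before the ATP luminescence read.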 To be noted: Potency: A2780 spheroid viability. The method in brief: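 Adherent (2D) versus sphere (3D) formats; spheres generated 14 d in SCM beforehand. Compound transferred by pin tool after 4 h, 48 h incubation, CellTiter-Glo endpoint.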
Test [9] is described as follows: qHTS assay to identify small molecule inhibitors of chordoma cells - UCH-1 (AID 1259355). Further: nearly all actives have a fitted effect of over 55% in size. The procedure, abridged: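 Screening used approved and investigational drugs in 15-point titration against 800 seeded cells per well. A fixed combination of auranofin with camptothecin, doxorubicin, rubitecan and topotecan followed compound addition, and growth was scored by CellTiter-Glo after 48hr.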

Test [10] in a line: qHTS assay for measurement of the activity of small molecule inhibitors on Zika virus induced Caspase-3 activity in human astrocytoma cells (AID 1224859). The method in brief: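 Luminescence read-out (Caspase-Glo 3/7, 30 min RT) of caspase activity in SNB-19 cells infected 6 h with ZIKV, 2 FFU/cell, after 1 h compound pretreatment; % inhibition from induction normalised to uninfected (0%) and infected (100%) wells.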

On to `COC(=O)c1ccc2c(C(=Nc3ccc(N(C)C(=O)CN4CCN(C)CC4)cc3)c3ccccc3)c(O)[nH]c2c1`, for which the Potency result in [1] was “inactive”. The Potency in [2] is 148 nM (active); in [3], 743 nM (active); in [4], 3320 nM (active); in [5], 1480 nM (active); in [6], 18700 nM (active); in test [7], 13200 nM (active).

With `Cc1cc(N2CCOCC2)cc2[nH]c(-c3c(NC[C@@H](O)c4cccc(Cl)c4)cc[nH]c3=O)nc12`, the Potency entry in test [1] is “inactive”. Besides, the Potency in test [2] was 118 nM (active); in test [3], 590 nM (active); in test [4] it was 20900 nM (active); in [5], 1870 nM (active).

With `O=C(c1ccc(Nc2nccc(-c3cc4ccccc4s3)n2)cc1)N1CCC(N2CCCC2)CC1`, the Potency entry in test [1] was “inactive”. In addition, the Potency was 18700 nM (active) in test [3], 20900 nM (active) in [4], 20900 nM (active) in test [5] and 26400 nM (active) in test [6].

Regarding `CC1(C)OC2=C(C(=O)c3ccccc3C2=O)[C@H](NCc2ccccc2)[C@H]1O`, the Potency is 18700 nM (active) in [1]; 2640 nM (active) in test [2]; 2640 nM (active) in test [3]; 2960 nM (active) in test [4]; 3320 nM (active) in [5]; 14800 nM (active) in test [8]. The Potency is 26400 nM (active) in test [6] and 743 nM (active) in [7].

For the compound `Nc1ncnc2c1c(-c1cnc3[nH]ccc3c1)nn2C1CCCC1`, the Potency result in test [1] is “inactive”. The Potency is 469 nM (active) in [2], 662 nM (active) in [3], 2090 nM (active) in test [4] and 1050 nM (active) in test [5].

`COCCOc1ccc2c(c1)ncn2-c1ccc2cccc(N3CCC(N)CC3)c2n1`: in [1], the Potency entry was “inactive”. The Potency in test [2] was 18700 nM (active); in test [3], 14800 nM (active); in test [4], 18700 nM (active); in test [5], 23500 nM (active).

On to `CC1(O)CC(c2nc(-c3ccc4ccc(-c5ccccc5)nc4c3)c3c(N)nccn23)C1` (configuration not stated), for which the Potency result in [1] is “inactive”. Also, the Potency in test [2] was 20900 nM (active); in [3], 5900 nM (active); in test [4], 13200 nM (active); in test [5] it was 74.3 nM (active); in test [7], 148 nM (active).

In the case of `O=C(C=Cc1cccc(S(=O)(=O)Nc2ccccc2)c1)NO`, the Potency result in test [1] is “inactive”. The Potency in [2] was 2150 nM (active); in test [3] it was 2700 nM (active); in test [4] it was 1520 nM (active); in test [5], 1910 nM (active); in test [6], 20900 nM (active).

With `O=C(Nc1cc(C(F)(F)F)cc(C(F)(F)F)c1)c1cc(Cl)ccc1O`, in test [1], the Potency entry is “inactive”. Also, the Potency is 1180 nM (active) in [2]; 1050 nM (active) in test [3]; 2350 nM (active) in test [4]; 1180 nM (active) in [5]; 526 nM (active) in test [8]; 372 nM (active) in test [7].

Consider `Cc1cnc(Nc2ccc(F)cc2Cl)nc1-c1c[nH]c(C(=O)N[C@H](CO)c2cccc(Cl)c2)c1`, for which, in test [1], the Potency entry was “inactive”. The Potency in test [3] is 18700 nM (active); in test [4] it was 20900 nM (active); in [5], 23500 nM (active); in test [6], 13200 nM (active).

With `CC(NCc1ccc2c(c1)nc(NC(=O)c1ccc(-c3cn[nH]c3)s1)n2CC(C)(C)O)C(C)(C)C` (configuration not stated), the Potency entry in test [1] was “inactive”. For the same compound, the Potency was 332 nM (active) in [3]; 469 nM (active) in test [4]; 372 nM (active) in test [5]; 296 nM (active) in test [6]; 166 nM (active) in test [7].

Consider `CCC1=C[C@@H]2CN(C1)Cc1c([nH]c3ccccc13)[C@@](C(=O)OC)(c1cc3c(cc1OC)N(C)[C@@H]1[C@@](O)(C(=O)OC)[C@H](OC(C)=O)[C@]4(CC)C=CCN5CC[C@]31[C@@H]54)C2`, for which the Potency entry in test [1] and in test [5] was “inactive” each time. Further, the values for the Potency in test [2], in [3] and in test [4] were 14.8 nM (active), 166 nM (active) and 6.6 nM (active), respectively.

As to `O=C(O)C1(Cc2cccc(Nc3nccs3)n2)CCC(Oc2cccc(Cl)c2F)CC1` (configuration not stated), the Potency entry in test [1] is “inactive”. Besides, the results for the Potency in test [3], in test [4] and in [5] were 1660 nM (active), 743 nM (active) and 372 nM (active), respectively.

As to `C=CC(=O)N1CCC[C@@H](n2nc(-c3ccc(Oc4ccccc4)cc3)c3c(N)ncnc32)C1`, the Potency result in [1] and in test [8] was “inactive” in each case. For the same compound, the Potency in test [3] was 29600 nM (active); in [4] it was 23500 nM (active); in [5], 18700 nM (active).

Turning to `Cc1cccc(C=NNc2cc(N3CCOCC3)nc(OCCc3ccccn3)n2)c1`, in [1], the Potency result is “inactive”. Also, the Potency in test [3] is 16600 nM (active); in test [4], 16600 nM (active); in test [5] it was 5260 nM (active); in test [7], 23500 nM (active).

Turning to `Clc1cccc(-n2nnnc2NCc2ccccc2Oc2ccccn2)c1Cl`, the Potency result in [1], in [3], in test [4] and in [5] was “inactive” each time.

On to `O=c1c2ccccc2nc2n1CCc1c-2[nH]c2ccccc12`, for which the Potency in [1] was 13200 nM (active). Further, the Potency entry in test [2], in [3], in test [4] and in test [5] was “inactive” in each case.

With `O=c1[nH]c(=O)n(C2CCCO2)cc1F` (configuration not stated), the Potency result in test [1], in test [2], in test [3], in [4], in test [5] and in [9] was “inactive” in each case.

For the compound `CC1(C)CCC(c2ccc(Cl)cc2)=C(CN2CCN(c3ccc(C(=O)NS(=O)(=O)c4ccc(N[C@H](CCN5CCOCC5)CSc5ccccc5)c(S(=O)(=O)C(F)(F)F)c4)cc3)CC2)C1`, the Potency entry in test [10] is “inactive”. In addition, the Potency was 26400 nM (active) in test [2]; 18700 nM (active) in test [3]; 29600 nM (active) in [4]; 5260 nM (active) in test [5]; 20900 nM (active) in [8].

For the compound `CN1CC[C@@H](c2c(O)cc(O)c3c(=O)cc(-c4ccccc4Cl)oc23)[C@@H](O)C1`, the Potency entry in test [1] is “inactive”. The Potency in test [2] was 148 nM (active); in test [3], 74.3 nM (active); in test [4], 118 nM (active); in [5] it was 148 nM (active); in [8], 74.3 nM (active); in test [6], 187 nM (active). In [7], the Potency was 132 nM (active).

On to `COc1ccc(CC2SC(=O)NC2=O)cc1C(=O)NCc1ccc(C(F)(F)F)cc1` (configuration not stated), for which the Potency entry in [1], in [2], in test [3], in test [4], in [5] and in test [6] was “inactive” each time.

For `Cc1cc(Nc2cc(N3CCN(C)CC3)nc(C=Cc3ccccc3)n2)n[nH]1`, in test [1], the Potency result is “inactive”. For the same compound, the Potency in [3] is 2410 nM (active); in [4], 1710 nM (active); in test [5] it was 2410 nM (active).

Turning to `CC(=O)c1c(C)c2cnc(Nc3ccc(N4CCNCC4)cn3)nc2n(C2CCCC2)c1=O`, the Potency result in test [1] and in test [8] was “inactive” in each case. Also, the Potency in [2] is 18700 nM (active); in test [3] it was 5260 nM (active); in [4], 20900 nM (active); in [5], 14800 nM (active).

As for `COc1ccc2c(c1)CC[C@@H](CN(C)CC(=O)O)[C@H]2c1ccccc1`, the Potency result in test [1] and in test [6] was “inactive” in each case. The Potency in [2] is 2350 nM (active); in [3], 3720 nM (active); in test [4], 2350 nM (active); in test [5], 2350 nM (active).

For `Cc1c(C)n(Cc2ccc(-c3ccccc3C(=O)O)cc2)c2ccc(C(=O)N[C@@H](C)c3ccc([N+](=O)[O-])cc3)cc12`, the Potency result in test [1], in test [2], in [3], in [4] and in [5] was “inactive” in each case.

Consider `C=CC(=O)Nc1cc2c(Nc3ccc(F)c(Cl)c3)ncnc2cc1OCCCN1CCOCC1`, for which, in [1], the Potency result is “inactive”. Also, the Potency is 20900 nM (active) in test [2]; 14800 nM (active) in [3]; 16600 nM (active) in [4]; 14800 nM (active) in test [5]; 23500 nM (active) in test [8]; 23500 nM (active) in [6].
